Results on 10 compounds are retold here after PubChem BioAssay.

Assay [1] relates to Wnt5a (protein binding on small-molecule microarray). Kind of assay: Wnt5a binders on small-molecule microarray, primary screen, biophysical, 635/667 nm fluorescence (AID 1142).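 Also: fluorescence read at 667 nm with signal to noise per printed feature.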 Conditions: 635 nm fluorescence, higher = more signal.
Assay [2] can be described thus: cell viability in Huh7 cells, primary screen, cytotoxicity control for HCV replication inhibitor project, CellTiter-Glo luminescence, basal, 48 h (AID 1143).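 Also: Huh7 hepatoma cells carrying a hepatitis C replication reporter with no stimulus; test concentration not given here.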 The following applies: Huh7 HCV replicon, higher = more signal, called active from +8 up or from −8 down.
The nature of assay [3]: P. aeruginosa biofilm formation inhibitors, primary screen, PAO1 strain, BacTiter-Glo luminescence, LB-PBS (AID 1144). Conditions: 12 h, higher = more signal.
Assay [4] in a line: CREB reporter modulators without forskolin, primary screen, cell-based, PC12, CRE-LacZ reporter, unstimulated (AID 1145). Conditions: no forskolin, luminescence, 4.5 h, higher = more signal, called active from +8 up or from −8 down.
The nature of assay [5]: CREB reporter modulators under forskolin, primary screen, cell-based, PC12, CRE-LacZ reporter, forskolin-stimulated (AID 1146).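 Also: PC12 cells with 6xCRE LacZ reporter stimulated by forskolin 10 µM; beta-galactosidase reporter signal reflecting CREB driven transcription.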 Conditions: luminescence, 4.5 h, higher = more signal, called active from +8 up or from −8 down.
Assay [6] deals with Streptavidin (Streptomyces avidinii) (UniProt P22629). Description: streptavidin binders on small-molecule microarray, primary screen, artefact control for SMM compound annotation, biophysical, 635/667 nm fluorescence (AID 1147).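 Also: signal reflects streptavidin binding to arrayed compounds as a control protein.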 Conditions: streptavidin binding, higher = more signal.
The nature of assay [7]: small-molecule binders of probe aInhba, primary screen, biochemical, small-molecule microarray, 635/667 nm fluorescence (AID 1148).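 Also: score merges 667nm spot fluorescence with signal-to-noise for antibody binding to printed compounds.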 Conditions: higher = more signal.
For assay [8], the target named is Torsin-1A (Homo sapiens) (UniProt O14656). Description: torsin A binders from cell lysate, primary screen, small-molecule microarray, wild-type, 635/667 nm (AID 1149). Conditions: COS7 hTOR1A-WT lysate, 635 nm fluorescence, higher = more signal.
Assay [9] has the same target. Description: small-molecule binders of mutant TOR1A in lysate, primary screen, cell lysate, small-molecule microarray, COS7 lysate, 635/667 nm fluorescence (AID 1150).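 Also: score pools 667 nm emission and signal to noise measuring lysate protein binding.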 The following applies: COS7 hTOR1A mutant lysate, 635 nm fluorescence, higher = more signal.
Assay [10] concerns Sonic hedgehog protein (Shh). Description: small-molecule binders of Shh protein, primary screen, biochemical, small-molecule microarray, 635/667 nm fluorescence (AID 1151).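 Also: Shh protein binding to compounds spotted on small-molecule microarray slides; score combines spot fluorescence intensity with signal-to-noise across triplicate slides.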 Conditions: small-molecule microarray binding, 635 nm fluorescence; higher = more signal.

Calls of active or inactive are those of the source. Unless noted, no rule for the calls is given here.

Chain of Streptavidin (Streptomyces avidinii) (P22629 whole entry, looked up): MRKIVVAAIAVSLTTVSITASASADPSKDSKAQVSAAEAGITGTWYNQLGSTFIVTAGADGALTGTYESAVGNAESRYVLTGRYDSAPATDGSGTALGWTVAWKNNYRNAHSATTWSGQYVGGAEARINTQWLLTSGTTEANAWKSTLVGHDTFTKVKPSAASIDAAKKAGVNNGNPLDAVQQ
Chain of Torsin-1A (Homo sapiens) (O14656 whole entry, looked up): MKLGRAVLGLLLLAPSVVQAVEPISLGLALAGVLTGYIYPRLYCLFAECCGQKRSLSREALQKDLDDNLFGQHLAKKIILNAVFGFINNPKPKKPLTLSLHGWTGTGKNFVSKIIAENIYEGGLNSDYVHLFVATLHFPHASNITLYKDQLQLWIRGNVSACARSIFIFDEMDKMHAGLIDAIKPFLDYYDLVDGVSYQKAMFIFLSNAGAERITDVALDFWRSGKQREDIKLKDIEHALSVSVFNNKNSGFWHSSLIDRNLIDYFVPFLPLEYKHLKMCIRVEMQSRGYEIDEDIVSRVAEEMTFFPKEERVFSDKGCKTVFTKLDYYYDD

For `CCCCN1CC=CC23O[C@@H]4C=CCCOC(=O)C4[C@H]2C(=O)N(CCCCCCO)[C@@H]3C1=O` (stereo not given in full), the composite z-score was -0.767 in assay [1]; -0.564 in [6]; -0.208 in assay [7]; -1.22 with Torsin-1A (Homo sapiens) [8]; -1.23 with Torsin-1A (Homo sapiens) [9]; 1.65 in assay [10]. Further, the z-score is 0.311 (inactive) in [2], 0.844 (inactive) in assay [3], 0.333 (inactive) in assay [4] and -0.199 (inactive) in [5].

In the case of `O=C(c1ccccc1)N1C(=O)[C@@]2(Cc3ccccc31)N=C(c1ccc(OCCCO)cc1)O[C@H]2c1ccccc1`, the composite z-score in assay [1] came out at 0.54; in assay [6], 0.353; in [7], 0.346; with Torsin-1A (Homo sapiens) [8] it was 0.388; with Torsin-1A (Homo sapiens) [9], 1.01; in assay [10], 1.27. Also, the z-score in assay [2] is -4.44 (inactive); in assay [3] it was 0.849 (inactive); in assay [4], 1.11 (inactive); in assay [5] it was 1.28 (inactive).

As for `COC(=O)[C@H](Cc1ccccc1)N[C@@H](/C=C/C1CC1)[C@H](O)Cc1ccccc1`, the composite z-score in assay [1] is 1.2; in [6], 0.648; in assay [7], -0.231; in the assay with Torsin-1A (Homo sapiens) [8], 0.324; with Torsin-1A (Homo sapiens) [9] it was 0.341; in [10] it was -0.21. Besides, the z-score in assay [2] is -0.389 (inactive); in [3], 0.186 (inactive); in [4] it was 1.31 (inactive); in [5] it was 0.15 (inactive).

Regarding `CN1C(=O)C2C=CC(C(O)c3ccccc3)N(N(c3ccccc3)c3ccccc3)C2C1=O` (stereo not given), the composite z-score in assay [1] is -0.117; in [6], 0.39; in [7], 0.0051; with Torsin-1A (Homo sapiens) [8], -0.351; in the assay with Torsin-1A (Homo sapiens) [9], -0.398; in assay [10] it was 0.522. Also, the z-score is 0.653 (inactive) in assay [2], 0.808 (inactive) in [3], -0.712 (inactive) in assay [4] and 0.635 (inactive) in [5].

Regarding `COC(=O)[C@@]1(Cc2ccc(OC)cc2)[C@H]2c3cc(C(=O)N4CCCC4)n(Cc4ccc(C)c(F)c4F)c3C[C@H]2CN1C(=O)c1ccccc1`, the composite z-score in [1] is 0.634; in [6], 1.81; in [7], 0.289; with Torsin-1A (Homo sapiens) [8] it was -0.429; with Torsin-1A (Homo sapiens) [9], 0.839; in [10], -0.746. For the same compound, the z-score in assay [2] was -2.92 (inactive); in assay [3] it was 0.605 (inactive); in assay [4], -1.15 (inactive); in assay [5] it was -0.572 (inactive).

Consider `Cc1ccc(S[C@]2(C(=O)NC3CC3)CC(=O)N(Cc3ccccc3)[C@@H]2c2ccc(CO)cc2I)cc1`, for which the composite z-score in assay [1] was -0.232; in [6], -0.716; in assay [7], 0.235; with Torsin-1A (Homo sapiens) [8], -1.19; with Torsin-1A (Homo sapiens) [9], -1.63; in assay [10] it was -0.517. Also, the z-score was -2.1 (inactive) in [2], -0.0682 (inactive) in [3], 1.04 (inactive) in assay [4] and 1.03 (inactive) in assay [5].

Regarding `CCN(CC)c1ccc(N2CC=CC34O[C@@H]5C=CCCOC(=O)C5[C@H]3C(=O)N(CCCCCCO)[C@@H]4C2=O)cc1` (stereo not given in full), the composite z-score in [1] is -0.212; in [6] it was -0.729; in assay [7] it was -0.209; in the assay with Torsin-1A (Homo sapiens) [8] it was 0.454; with Torsin-1A (Homo sapiens) [9] it was 1.57; in assay [10] it was -0.179. Moreover, the z-score was -1.32 (inactive) in assay [2], -1.35 (inactive) in [3], -1.85 (inactive) in assay [4] and -0.716 (inactive) in [5].

As to `COc1ccc(-c2cc3c(c(-c4ccc(Oc5ccccc5)cc4)n2)[Si](C(C)C)(C(C)C)OC3)cn1`, the composite z-score was -0.394 in [1]; 0.114 in assay [6]; 0.038 in assay [7]; -0.664 with Torsin-1A (Homo sapiens) [8]; -0.336 with Torsin-1A (Homo sapiens) [9]; 1.08 in assay [10]. In addition, the z-score in [2] was -1.11 (inactive); in assay [3], -0.0233 (inactive); in assay [4], -0.127 (inactive); in assay [5], -0.0129 (inactive).

For the compound `O=C(c1ccccc1)N1C(=O)[C@]2(COC(c3ccc(OCCCO)cc3)=N2)Cc2ccccc21`, the composite z-score was 0.363 in assay [1]; 0.532 in assay [6]; 0.249 in assay [7]; 0.273 in the assay with Torsin-1A (Homo sapiens) [8]; 0.87 in the assay with Torsin-1A (Homo sapiens) [9]; 0.658 in assay [10]. In addition, the z-score is -3.03 (inactive) in assay [2], -0.382 (inactive) in assay [3], 1.03 (inactive) in assay [4] and 0.822 (inactive) in assay [5].

`CCCC#C[Si](O[C@H](CC)c1cn(Cc2cccc(Cl)c2)nn1)(C(C)C)C(C)C`: the composite z-score was found to be 0.227 in assay [1]; 0.379 in assay [6]; 0.192 in assay [7]; 0.882 in the assay with Torsin-1A (Homo sapiens) [8]; 0.244 in the assay with Torsin-1A (Homo sapiens) [9]; 0.773 in assay [10]. Besides, the z-score in assay [2] was -1 (inactive); in assay [3], -0.618 (inactive); in assay [4] it was -0.505 (inactive); in [5], -0.558 (inactive).
